POLB inh: qHTS Assay for Inhibitors of DNA Polymerase Beta; P06746; Pol beta primer extension/strand displacement, fluorescence kinetic; Potency, µM (series often up to 114 µM), inactives show at the top dose activity change, negative = inhibition, hits mostly inhibitors; 340,000 tested, 1.3% active; AID 485314, 2010; further: potency means the concentration at half of the fitted maximal effect; on the % scale 0 is the no-effect control and ±100 the full control effect
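Pol beta (10 nM) and compounds were preincubated 15 min at room temperature, then 50 nM substrate (final) started primer extension/strand displacement. Reads were taken at 0 and 10 min; concentration-response data were fitted to a four-parameter Hill equation.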
Pol kappa inh: qHTS for Inhibitors of Polymerase Kappa | DNA polymerase kappa (Homo sapiens), Q9UBT6 | purified Pol kappa, fluorescent DNA synthesis assay, 10 min | Potency, µM (series often up to 107 µM), for inactives: at the highest dose activity, negative = inhibition, most hits filed as inhibitors | 400,000 tested, 0.53% active; further: potency means the concentration at half of the fitted maximal effect; on the % scale 0 is the no-effect control and ±100 the full control effect
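Pol kappa 10 nM + cpd, 15 min RT; start w/ substrate 50 nM final; fluorescence kinetic read, 0 and 10 min. Neg ctrl: buffer, no enzyme.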
POLI inh: qHTS for Inhibitors of Polymerase Iota; Potency, µM (highest dose often 115 µM), for the others: at the highest dose activity, negative = inhibition, actives largely listed as inhibitors; Pol iota fluorescent replication assay, 10 min; DNA polymerase iota (Homo sapiens), Q9UNA4; 390,000 tested, 1% active; further: potency means the concentration at half of the fitted maximal effect
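Fluorescent replication assay read twice, at 0 min and 10 min after adding 50 nM (final) substrate. Enzyme (10 nM) and compounds were first incubated 15 min at room temperature; enzyme-free buffer wells were negative controls.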
POLH inh: qHTS for Inhibitors of Polymerase Eta; DNA polymerase eta (Homo sapiens), Q9Y253; recombinant Pol eta, fluorescent DNA replication assay; Potency, µM (top dose mostly 114 µM), inactives show top-dose activity change, negative = inhibition, usual class: inhibitors; 390,000 tested, 1.2% active; AID 588591, 2011; further: potency means the concentration at half of the fitted maximal effect; on the % scale 0 is the no-effect control and ±100 the full control effect
Target sequence (Q9Y253 whole entry, looked up): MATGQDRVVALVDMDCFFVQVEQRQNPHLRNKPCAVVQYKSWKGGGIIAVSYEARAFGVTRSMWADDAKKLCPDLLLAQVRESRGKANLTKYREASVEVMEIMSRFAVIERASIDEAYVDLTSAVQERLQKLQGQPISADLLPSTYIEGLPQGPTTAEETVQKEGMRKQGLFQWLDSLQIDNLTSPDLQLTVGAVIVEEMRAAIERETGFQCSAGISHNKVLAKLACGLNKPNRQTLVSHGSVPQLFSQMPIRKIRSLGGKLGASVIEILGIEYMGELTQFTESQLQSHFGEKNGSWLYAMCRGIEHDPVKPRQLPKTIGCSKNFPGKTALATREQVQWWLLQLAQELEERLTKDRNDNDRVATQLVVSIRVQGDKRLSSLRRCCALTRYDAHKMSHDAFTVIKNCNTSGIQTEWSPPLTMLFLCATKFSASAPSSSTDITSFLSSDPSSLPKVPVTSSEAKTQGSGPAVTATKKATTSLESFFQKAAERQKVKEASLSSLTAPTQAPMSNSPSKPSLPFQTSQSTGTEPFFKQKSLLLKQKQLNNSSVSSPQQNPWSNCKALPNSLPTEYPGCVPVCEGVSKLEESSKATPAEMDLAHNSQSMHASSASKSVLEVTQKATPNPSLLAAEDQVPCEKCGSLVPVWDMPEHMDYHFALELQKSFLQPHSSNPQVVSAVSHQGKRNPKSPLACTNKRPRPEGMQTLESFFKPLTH
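Pol eta at 10 nM preincubated with compounds 15 min at room temperature; reaction started with fluorescent substrate (50 nM final) and read kinetically at 0 and 10 min.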
PI5P4K alpha inh: qHTS for Inhibitors of phosphatidylinositol 5-phosphate 4-kinase (PI5P4K) | Phosphatidylinositol 5-phosphate 4-kinase type-2 alpha (Homo sapiens), P48426 | max response, % | 330,000 tested, 1.2% active | PI5P4Kalpha enzyme, ADP-Glo luminescence, 60 min; hits give low values; active means max response of -50% or lower; inconclusive means between -30% and -50%; inactive means -30% or higher; further: value at the top dose of about 77 µM; on the % scale 0 is the no-effect control and ±100 the full control effect
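ADP-Glo luminescence end-point read after a 60 min room-temperature kinase reaction of PI5P4Kalpha plus substrate, initiated with ATP at 5 microM final. Buffer: 0.038 M HEPES pH 7.4, EGTA, 0.1% CHAPS, 5% DMSO.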
PI4K2A block: qHTS for small molecular inhibitors of PI4K2A. Phosphatidylinositol 4-kinase type 2-alpha (Homo sapiens), Q9BTU6. purified PI4K2A, ADP-Glo luminescence, 1 h; hits give low values. activity change, negative = inhibition, % at 76.9 µM. 420,000 tested, 0.13% active. AID 1346378, 2018; in the data active means activity change below about -50%; inconclusive means mostly about -30% to -49%;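 further: -100% = wells without enzyme as full effect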
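In this quantitative HTS, ADP production by PI4K2A was quantified luminescently after 1 h at ambient temperature; 100 microM adenosine served as plate-quality control.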
Numbers without * were called inactive; u = inconclusive; x = no result shown; [ ] = dose if it differs, or a comment. Compounds with a hit are over-represented: about 2.8% of the library has one in this group of screens. Unless noted, the call rests on the fitted dose curve; in most records, active means well fitted inhibition curve with a large enough effect; inconclusive means small, poorly fitted or top-dose-only effect, or another doubt; inactive means no such curve, though single readings can be large or run the other way.

SMILES	POLB inh	Pol kappa inh	POLI inh	POLH inh	PI5P4K alpha inh	PI4K2A block
O=C(CSc1ncnc2sc3c(c12)CCC3)Nc1ccccc1C(=O)O	0.8%	-26.2%	u	u	-83.7*	4.6
Cc1sc2nc(SCC(=O)Nc3ccc(S(N)(=O)=O)cc3)[nH]c(=O)c2c1C	25.1µM*	-15.6%	u	u	4.2	-1.8
CC(=O)c1ccc2noc(-c3ccc(C)cc3)c2c1	-14.1%	8.7%	-3.4%	-7.3%	-1.9	-7.3
CCOC(=O)C1=C(C)NC2(O)c3ccccc3C(=O)C12O (stereo not drawn)	2.8%	1.0%	2.5%	-13.6%	-0.6	-21.2
c1ccc(-c2ccc(-c3nc(-c4ccccn4)no3)cc2)cc1	1.1%	0.2%	6.1%	-19.3%	x	-93.6*
C=CCn1c(SCC(=O)Nc2ccc(C(=O)O)cc2)nc2sc(C)c(C)c2c1=O	x	-8.9%	-9.4%	-8.9%	-60.0*	0.3
COC(=O)CCC(=O)OC1(C)C(=O)C=C2C=C(C3CC3)N(Cc3ccc(OC)cc3)C=C2C1=O (stereo not drawn)	1.6%	-15.0%	17.8µM*	10.2%	-4.9	-6.1
COCCCn1cnc2c(c1=O)c1nc3ccccc3nc1n2-c1ccc(C)cc1	35.5µM*	-10.6%	6.2%	-4.6%	6.3	6.0
CCCCCNC(=O)C(c1cccc2ccccc12)n1c(=O)c(-c2ccco2)nc2ccccc21 (stereo not drawn)	x	x	x	x	-56.6*	-23.0
O=C(CCl)c1ccc2[nH]c(=O)oc2c1	-20.6%	-22.8%	u	44.7µM*	-23.3	-4.1
COCCn1c(C)cc(C(=O)COC(=O)c2ccc3ncsc3c2)c1C	u	-12.5%	u	u	-57.8*	-29.4
Cc1noc(-c2ccc(-c3noc(-c4ccc(Cl)cc4)n3)cc2)n1	-21.4%	-10.3%[60.1 µM]	-5.1%	-3.1%	x	4.1
C[n+]1ccc(C(c2c[nH]c3ccccc23)c2cc[n+](C)c3ccccc23)c2ccccc21	x	79.4µM*	89.1µM*	x	x	x
COC(=O)CSc1ncnc2scc(-c3ccccc3)c12	2.1%	-2.6%	9.8%	-18.8%	2.9	4.6
O=c1[nH]c(=O)n([C@H]2CCCO2)cc1F	x	x	x	x	x	1.6
Cc1ccc(S(=O)(=O)c2nc(-c3ccccc3F)oc2N2CC(C)OC(C)C2)cc1 (stereo not drawn)	-10.7%	-12.3%	-5.5%	-23.8%	-5.0	1.8
COc1cc(NC(=O)c2ccccc2F)c(OC)cc1NC(=O)CN1CCOCC1	14.2%	-8.8%	104.1%	-16.1%	3.6	2.7
S=c1[nH]nc(-c2cc(-c3ccco3)[nH]n2)n1-c1cccc2ccccc12	25.1µM*	-14.5%	u	u	x	-5.8
CCOc1ccccc1NC(=O)Cn1c(=O)n(-c2ccc(F)cc2)c(=O)c2sc3ccccc3c21	24.6%	7.8%	4.9%	4.1%	x	-16.7
CCN(CC)c1ccc(N=C2C=CC(=O)C=C2NC(C)=O)cc1	x	u	44.7µM*	-5.4%	-28.5	-19.3
CC(C)CN1C(=O)c2ccc(C(=O)Nc3ccc(O)cc3C(=O)O)cc2C1=O	16.4%	-5.9%	111.6%	-8.2%	0.6	3.1
CSc1ccc(/C=N\Nc2nncn2N)cc1	3.2%	-4.1%	5.62µM*	-22.4%	-1.9	-28.4
N#C/C(=C\c1ccccc1OCc1ccc(C(=O)O)cc1)c1ccccc1	-0.6%	-0.4%	5.3%	-8.4%	21.7	-4.6
O=c1cc(O)c2c(=O)n(C3CCCCC3)c3ccccc3c2o1	44.7µM*	-23.3%	u	u	x	-4.3
COc1cc(/C=C(\C(=O)O)c2ccc(S(=O)(=O)N3CCCC3)s2)cc(OC)c1	x	-15.7%	u	u	u	1.8
SMILES	POLB inh	Pol kappa inh	POLI inh	POLH inh	PI5P4K alpha inh	PI4K2A block
CCCCC(=O)Nc1sc2c(c1-c1nc3ccccc3s1)CCN(C(C)=O)C2	-1.5%	x	x	x	x	x
Cc1ccc(CSc2nnc(-c3cc(-c4ccc(C)cc4)n[nH]3)n2N)cc1	x	x	x	x	x	-10.2
COc1ccc(C(NC(=O)C2CCN(Cc3ccc(Oc4ccccc4)cc3)CC2)c2ccccn2)cc1 (stereo not drawn)	x	x	x	x	-0.8	-2.0
CC(=O)c1sc(NC(=O)c2ccccc2F)nc1-c1ccccc1	0.0%	3.6%	62.7%	1.2%	0.2	0.2
CCCCC#CC(CC)NCc1ccc(OC)cc1OC (stereo not drawn)	x	x	x	x	x	0.6
Cc1cc(C)n2nc3nc(N4CCCCC4)nc(-c4ccco4)c3c2n1	10µM*	31.6µM*	u	10µM*	-55.5*	-22.5
CCCC(=NCCc1c(C)[nH]c2ccccc12)C1=C(O)CC(c2ccccc2)CC1=O (stereo not drawn)	1.5%	-6.9%	89.1µM*	-25.3%	10.2	-0.7
CN(C)S(=O)(=O)c1cccc(-c2nn(-c3ccccc3)cc2/C=C(\C#N)c2nc3ccccc3[nH]2)c1	-11.0%	-19.3%	29.9%	-17.8%	-5.1	3.1
O=C(Nc1nnc(-c2ccc(Cl)cc2)o1)Nc1ccccc1Cl	15.3%	-0.6%	5.4%	10.1%	-3.5	0.1
CC(C)C[C@H]1COc2cccc(F)c2S(=O)(=O)N1Cc1cn(CC2CCCCC2)nn1	x	x	x	x	x	-0.3
Cc1ccc(/C=N/Nc2cc(C)nc(NCc3ccccc3)n2)cc1	-8.1%	-13.4%	6.2%	-10.7%	-3.7	13.4
Cc1oc(-c2ccccc2Cl)nc1CSc1nc2ncccc2[nH]1	18.9%	8.8%	21.2%	-4.1%	x	-1.5
COc1nc(OC)nc(N2CCC(C(=O)N(C)Cc3ccco3)CC2)n1	x	x	x	x	x	-0.9
COc1ccccc1C1(O)CC2CCC(C1)N2S(=O)(=O)c1ccc(C(C)=O)cc1 (stereo not drawn)	0.8%	-12.3%[60.1 µM]	100µM*	-14.9%	x	-7.1
COc1ccc(C(CNC(=O)COc2ccc(Cl)c(C)c2)N2CCOCC2)cc1 (stereo not drawn)	17.3%	-6.8%	13.8%	-11.5%	x	1.6
Cc1ccc(-c2csc3ncnc(SCC(=O)O)c23)cc1	16.5%	7.3%	56.6%	-0.3%	-70.1*	-3.6
CC[n+]1ccc(/C=C/c2ccc(N(C)C)cc2)c2ccccc21	44.7µM*	u	-28.8%	u	u	u
CC(C)(C)CC(=O)OCC(=O)[C@@]1(O)CC[C@H]2[C@@H]3CCC4=CC(=O)C=C[C@]4(C)[C@H]3[C@@H](O)C[C@@]21C	x	x	x	x	x	-0.8
COc1ccc(/C(C)=N/NC(=O)CNC(=O)/C=C\c2ccco2)cc1	25.1µM*	0.7%[60.1 µM]	50.1µM*	-0.3%	-28.7	-5.7

Screening data from PubChem BioAssay.
